Most compounds without a hit are left out; they make up all but 3.3% or so of the library.
Anthrax LF prot: Bacillus anthracis LF protease inhibitors, primary screen, biochemical, multiplex microsphere, MLPCN library; inhibition, % at 10 µM; Lethal factor (Bacillus anthracis), P15917; AID 588501, 2011; actives 0.12% (n = 360,000); multiplex microsphere protease cleavage assay; also: plate controls were buffer without enzyme for full effect and enzyme alone for no effect
Target sequence (P15917 whole entry, looked up): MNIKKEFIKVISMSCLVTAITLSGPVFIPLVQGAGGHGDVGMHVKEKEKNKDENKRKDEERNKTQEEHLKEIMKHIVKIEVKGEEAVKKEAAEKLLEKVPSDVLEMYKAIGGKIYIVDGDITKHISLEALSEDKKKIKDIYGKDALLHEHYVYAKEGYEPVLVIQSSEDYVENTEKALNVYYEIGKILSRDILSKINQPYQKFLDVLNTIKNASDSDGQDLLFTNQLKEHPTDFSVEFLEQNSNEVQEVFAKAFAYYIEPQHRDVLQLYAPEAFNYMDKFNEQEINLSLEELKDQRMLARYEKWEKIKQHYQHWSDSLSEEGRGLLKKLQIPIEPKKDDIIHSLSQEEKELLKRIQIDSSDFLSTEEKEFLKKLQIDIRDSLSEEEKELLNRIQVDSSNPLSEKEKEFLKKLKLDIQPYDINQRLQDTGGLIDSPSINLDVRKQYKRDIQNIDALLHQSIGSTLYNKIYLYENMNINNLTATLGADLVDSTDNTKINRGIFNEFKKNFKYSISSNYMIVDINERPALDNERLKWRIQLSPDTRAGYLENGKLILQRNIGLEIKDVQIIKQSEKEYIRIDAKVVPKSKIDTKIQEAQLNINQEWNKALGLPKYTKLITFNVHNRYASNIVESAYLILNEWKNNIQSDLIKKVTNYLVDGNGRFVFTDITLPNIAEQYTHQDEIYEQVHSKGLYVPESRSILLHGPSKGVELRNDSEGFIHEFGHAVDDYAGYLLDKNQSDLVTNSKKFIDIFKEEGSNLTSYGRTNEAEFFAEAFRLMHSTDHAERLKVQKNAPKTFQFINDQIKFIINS
MazEF act: activators of E. coli MazEF toxin-antitoxin RNase, primary screen, biochemical, fluorescence, uHTS; Endoribonuclease toxin MazF (Escherichia coli (strain K12)), P0AE70; FAM/BHQ RNA-DNA oligo cleavage fluorescence, 5 h; activation, % at 20 µM; actives 0.32% (n = 350,000); in the data active = activation above about 50%
BoNT-A LC inh2: BoNT/A light chain protease inhibitors, primary screen, biochemical, flow cytometry, MLPCN library; multiplex microsphere protease substrate cleavage; actives 0.17% (n = 360,000); inhibition, % at 10 µM; Botulinum neurotoxin type A light chain protease (Clostridium botulinum A str. ATCC 3502); also: plate controls were buffer without enzyme for full effect and enzyme alone for no effect
Autofluor counter: compound fluorescence in toxin protease inhibitor counterscreen. actives 3.1% (n = 360,000). fluorescence intensity (test concentration not listed). compound autofluorescence counterscreen, microsphere flow cytometry; hits give high values; in the data active = fluorescence intensity above about 16000; inconclusive = no clear call, values can overlap the other calls
SSB-PriA inh: inhibitors of Klebsiella pneumoniae PriA binding to SSB C-terminal tail, primary screen, biochemical, AlphaScreen; PriA–SSB C-terminal tail interaction (Klebsiella pneumoniae); AlphaScreen SSBct-PriA binding, biotinylated peptide; inhibition, % at 33 µM; actives 0.6% (n = 430,000); in the data active = inhibition mostly above about 37%, no sharp cut-off; inactive = mostly below about 20%;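 also: plate controls were negative control peptide for no effect and reference peptide for full effect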
BoNT-F LC inh: BoNT/F light chain protease inhibitors, primary screen, biochemical, flow cytometry, MLPCN library. Botulinum neurotoxin type F light chain protease (Clostridium botulinum). Multiplex microsphere protease cleavage assay. inhibition, % at 10 µM. actives 0.22% (n = 360,000). AID 588497, 2011; in the data active = inhibition above about 35%, passing the limit was not always enough; inconclusive = no clear call, values can overlap the other calls; also: plate controls were buffer without enzyme for full effect and enzyme alone for no effect
* marks the source's active call; other numbers are inactive results; ! = repeats disagree. Rule as the data show it, unless noted: active = inhibition above about 30%; inconclusive = no clear call, values can overlap the other calls; inactive = below that.

`COC(=O)c1cc(NC2c3ncccc3C(=O)N2Cc2ccccc2)cc(C(=O)OC)c1` (configuration not stated) gave Anthrax LF prot 2.3, MazEF act 5.5, BoNT-A LC inh2 0.7, Autofluor counter 16375*, SSB-PriA inh -1.6 and BoNT-F LC inh -1.7.
For O=C(CSc1nnc(NC(=O)c2c(F)cccc2F)s1)Nc1ccc(F)cc1 the results were Anthrax LF prot -4.7, MazEF act 179.0*, BoNT-A LC inh2 -0.4, Autofluor counter 5293, SSB-PriA inh -8.3 and BoNT-F LC inh -0.4.
Screening Cc1cncnc1N1CCN(S(=O)(=O)c2ccc3c(c2)OCCO3)CC1 returned SSB-PriA inh -8.0.
CCOCC(=O)Nc1c(C)nc2scc(C)n2c1=O was read as SSB-PriA inh -2.0.
`CCn1c(CCNC(=O)c2cccs2)nnc1SCC(=O)Nc1cccc(Cl)c1` gave Anthrax LF prot -1.5, MazEF act 0.9, BoNT-A LC inh2 0.1, Autofluor counter 6315, SSB-PriA inh -10.9 and BoNT-F LC inh -15.9.
Screening CC1CCN(C(=O)CSc2nc(N)cc(N)n2)CC1 returned Anthrax LF prot -2.1, MazEF act -2.2, BoNT-A LC inh2 -3.2, Autofluor counter 23394*, SSB-PriA inh -23.9 and BoNT-F LC inh -5.2.
For COCCNC(=O)CSc1nc2cc(OC)c(OC)cc2c(=O)n1Cc1ccc(OC)cc1 the results were Anthrax LF prot -1.2, MazEF act 5.2, BoNT-A LC inh2 inconclusive, Autofluor counter 22751*, SSB-PriA inh 2.6 and BoNT-F LC inh -0.3.
`COC(=O)c1ccccc1OCC(=O)NC1CCCCC1` gave Anthrax LF prot -1.1, MazEF act -5.9, BoNT-A LC inh2 1.6, Autofluor counter 21631*, SSB-PriA inh -10.7 and BoNT-F LC inh -1.7.
CCCN1CCCc2cc(CCNC(=O)c3cc(OC)cc(OC)c3)ccc21 was read as SSB-PriA inh 59.0.
For COc1ccc(Cn2c(CCC(=O)NCc3ccco3)nc3cccnc32)cc1 the results were Anthrax LF prot -0.6, MazEF act -17.0, BoNT-A LC inh2 2.1, Autofluor counter 22452*, SSB-PriA inh 6.7 and BoNT-F LC inh -2.3.
`COc1ccccc1N1CCN(C(=O)CCn2c(=O)[nH]c3ccccc3c2=O)CC1` gave Anthrax LF prot -1.4, MazEF act -0.9, BoNT-A LC inh2 inconclusive, Autofluor counter 22600*, SSB-PriA inh 1.8 and BoNT-F LC inh -2.0.
`COc1ccc(-c2ccnc3nc(Sc4ncc(C(F)(F)F)cc4Cl)nn23)cc1` gave Anthrax LF prot 0.4, MazEF act -6.7, BoNT-A LC inh2 -1.8, Autofluor counter 20277*, SSB-PriA inh -0.2 and BoNT-F LC inh -5.3.
`CC(OC(=O)c1ccc(Cl)nc1)C(=O)NC1CCCC1` (configuration not stated) gave Anthrax LF prot -4.3, MazEF act -4.4, BoNT-A LC inh2 -3.2, Autofluor counter 9164, SSB-PriA inh -9.9 and BoNT-F LC inh -8.2.
Cc1cc(C)n(CCN)n1 was read as SSB-PriA inh -14.0.
Screening Cc1ccc(C)c(S(=O)(=O)N2CCCC(c3nnc(CC(C)(C)C)o3)C2)c1 (configuration not stated) returned SSB-PriA inh -10.0.
Screening COCCN1CCC(CNS(=O)(=O)c2ccccc2Cl)CC1 returned SSB-PriA inh -25.0.
For NC(=NOC(=O)CC1CCCCC1)c1cccc(Br)c1 the results were SSB-PriA inh -19.0.
`N#Cc1ccc(C(=O)N2CCS[C@H]2c2cccc(F)c2)cc1` gave SSB-PriA inh -1.0.
`Cc1cc(C)nc(NS(=O)(=O)c2ccc(N3C(=O)C4CC=C(Cl)CC4C3=O)cc2)n1` (configuration not stated) gave Anthrax LF prot -2.8, MazEF act -3.5, BoNT-A LC inh2 4.5, Autofluor counter 18775*, SSB-PriA inh -2.6 and BoNT-F LC inh 2.0.
Screening COc1ccc(OC)c(NC(=O)c2n[nH]n3c2nc(=O)c2cc(F)ccc23)c1 returned SSB-PriA inh -15.0.
Screening CCC(Sc1nc2ccsc2c(=O)n1-c1ccc(Br)cc1)C(=O)Nc1cccc(OC)c1 (configuration not stated) returned SSB-PriA inh -27.0.
COc1ccc2nc(NC(=O)CSc3nc(SC)ns3)sc2c1 was read as Anthrax LF prot -2.1, MazEF act 6.0, BoNT-A LC inh2 -0.1, Autofluor counter 2722, SSB-PriA inh -15.7 and BoNT-F LC inh 1.2.
For O=C(NCc1cccnc1)/C(=C/c1ccc(-c2cccc(C(F)(F)F)c2)o1)NC(=O)c1ccccc1 the results were Anthrax LF prot -2.1, MazEF act 9.1, BoNT-A LC inh2 inconclusive, Autofluor counter 22544*, SSB-PriA inh -3.4 and BoNT-F LC inh -9.0.
O=C(c1cc([N+](=O)[O-])cc([N+](=O)[O-])c1)N1CCN(c2ccccn2)CC1 was read as SSB-PriA inh 9.0.
`COc1cccc(C2NC(=O)NC(C)=C2C(=O)Nc2cc(OC)ccc2OC)c1` (configuration not stated) gave Anthrax LF prot 1.2, MazEF act 9.1, BoNT-A LC inh2 -4.0, Autofluor counter 17900*, SSB-PriA inh 6.1 and BoNT-F LC inh -4.8.
Cc1ccc(-c2nc(C#N)c(N3CCCCCC3)o2)cc1 was read as SSB-PriA inh 98.8*.
COc1ccc(Nc2nc(Nc3ccc(F)cc3)nc(N3CCOCC3)n2)cc1OC was read as SSB-PriA inh 37.0*.
`CCN(CC)CCCN(Cc1cc2cc3c(cc2[nH]c1=O)OCO3)C(=S)NC` gave Anthrax LF prot -13.9, MazEF act 9.3, BoNT-A LC inh2 -0.9, Autofluor counter 3205, SSB-PriA inh -7.5 and BoNT-F LC inh 35.3*.
O=C(CCCn1c(=O)c2ccccc2n(Cc2cc(=O)n3ccccc3n2)c1=O)NCc1ccc2c(c1)OCO2 was read as SSB-PriA inh -19.0.
Cc1sc2ncnc(SCC(=O)Nc3c(C)n(C)n(-c4ccccc4)c3=O)c2c1C was read as SSB-PriA inh 84.0*.
CCOC(=O)N=S(N)(=O)c1ccccc1 (configuration not stated) was read as Anthrax LF prot -0.2, MazEF act 1.9, BoNT-A LC inh2 -0.2, Autofluor counter 20787*, SSB-PriA inh -3.7 and BoNT-F LC inh 1.5.
CC(=O)c1ccc(N2C(=O)[C@@H]3C(CCC(N)=O)NC4(C(=O)Nc5c4ccc(Cl)c5C)[C@@H]3C2=O)cc1 (some centres not stated) was read as Anthrax LF prot -0.1, MazEF act 9.4, BoNT-A LC inh2 0.1, Autofluor counter 4516, SSB-PriA inh -12.4 and BoNT-F LC inh -6.7.
For CCC(C)NC(=O)c1c(C)cc(=O)oc1C (configuration not stated) the results were Anthrax LF prot -0.2, MazEF act -2.2, BoNT-A LC inh2 -1.8, Autofluor counter 20515*, SSB-PriA inh -3.9 and BoNT-F LC inh -0.6.
COc1ccc(C(=O)N(CC2CCCO2)C(C(=O)NCCC(C)C)c2ccc(C)cc2)cc1OC (configuration not stated) was read as Anthrax LF prot 0.0, MazEF act -3.8, BoNT-A LC inh2 -0.4, Autofluor counter 2429, SSB-PriA inh -8.9 and BoNT-F LC inh 1.3.
`CCCC(=O)Nc1ccc(-c2nc3cc(C)ccc3o2)cc1` gave Anthrax LF prot -3.0, MazEF act -7.5, BoNT-A LC inh2 0.1, Autofluor counter 4846, SSB-PriA inh -12.2 and BoNT-F LC inh -11.5.
For Cc1cccc(N(C(=O)c2cnc3n(c2=O)CCS3)C2CCCCC2)c1 the results were Anthrax LF prot 2.0, MazEF act -0.5, BoNT-A LC inh2 2.5, Autofluor counter 22301*, SSB-PriA inh 3.3 and BoNT-F LC inh 2.0.

Bioassay records: PubChem, several laboratories
